# According to PubChem BioAssay:
# Records with an inconclusive call do not appear. The source made the active and inactive calls.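 How the source made its calls, unless noted: active means normalized viability below 100% at a tested concentration; inactive means the rest.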
# How the values were obtained:
# [1] = growth inhibition of DIPG glioma cells, dose response, cell-based, SU-DIPG-XVII, MIPE5.0, CellTiter-Glo, qHTS (AID 1347060; cut-off not given, nearly all actives have AC50 up to about 26 µM;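 further: cells exposed to compound for 48 hours before viability readout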); conditions: SU-DIPG-XVII viability, CellTiter-Glo ATP luminescence
# [2] = growth inhibition of DIPG glioma cells, dose response, cell-based, JHH-DIPG-1, MIPE4.0, CellTiter-Glo, qHTS (AID 1347062; cut-off not given, nearly all actives have AC50 up to about 27 µM;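 further: cells exposed to compound for two days before readout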); conditions: JHH-DIPG-1 viability, CellTiter-Glo ATP luminescence
# [3] = growth inhibition of DIPG glioma cells, dose response, cell-based, SU-DIPG-IV, MIPE4.0, CellTiter-Glo, qHTS (AID 1347063; cut-off not given, nearly all actives have AC50 up to about 30 µM;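 further: compound exposure lasted 48 hours before the viability readout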); conditions: SU-DIPG-IV viability, CellTiter-Glo ATP luminescence
# [4] = growth inhibition of DIPG glioma cells, dose response, cell-based, SU-DIPG-XIII, MIPE5.0, CellTiter-Glo, qHTS (AID 1347064; cut-off not given, nearly all actives have AC50 up to about 23 µM;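 further: cells exposed to compound for 48 hours before the viability read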); conditions: SU-DIPG-XIII viability, CellTiter-Glo ATP luminescence
# [5] = viability loss in pontine glioma line – cell-based, SU-DIPG-XXV, MIPE5.0, CellTiter-Glo, qHTS, dose response (AID 1347065; cut-off not given, nearly all actives have AC50 up to about 26 µM;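 further: cells exposed to compound for 48 hours before ATP readout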); conditions: CellTiter-Glo ATP luminescence
# [6] = JHH-DIPG-1 glioma cell viability, MIPE5.0 library, CellTiter-Glo luminescence, qHTS (AID 1347067; cut-off not given, nearly all actives have AC50 up to about 26 µM;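 further: cells exposed to compound for 48 hours before readout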); conditions: JHH-DIPG-1 glioma viability, CellTiter-Glo ATP luminescence
# [7] = SU-DIPG-XXV glioma cell viability, MIPE5.0 library, qHTS (AID 1347068; cut-off not given, nearly all actives have IC50 up to about 30 µM;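 further: cells exposed to compound for 48 hours before viability readout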)
# [8] = sensitizers of A549 cells to miR-34 induction, primary screen, imaging, A549 dox-inducible miR-34, nuclei and caspase counts (AID 1347080;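 active means compounds whose cell count with miR-34 switched on is under 0.7 times the count with it off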); conditions: A549 miR-34 inducible, Hoechst nuclei count, 48 h
# [9] = modifiers of HSF1 nuclear foci, imaging, Selleck Cancer Library (AID 1347162; in the data active means plate-normalised HSF1 focus index below about 0.46); conditions: human cells, at 10 µM; SSMD: measured here: HSF1 foci SSMD mean; cell count: measured here: cell number; plate-normalised HSF1 focus index: stronger effect = lower value
# [10] = survival rescue of mitochondrial mutant cells in low glucose, primary screen, MELAS cybrids, Rieske KO mouse fibroblasts, CellTiter-Glo (AID 1508586;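 active means mean z-score across replicates of 1.96 or higher in either the MELAS or the Rieske mutant cell line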;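 further: z relative to plate mean and SD of compound and empty wells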)
# [11] = ovarian cancer cell viability with rucaparib, profiling panel, oncology-focused library, rucaparib conditional (AID 1508598); conditions: patient-derived ovarian cancer cells, CellTiter-Glo viability, 144 h, stronger effect = lower value
# [12] = SU-DIPG-VI glioma cell viability, MIPE4.0 library, CellTiter-Glo luminescence, qHTS (AID 1347066; cut-off not given, nearly all actives have AC50 up to about 30 µM;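 further: cells exposed to compound for 48 hours before readout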); conditions: CellTiter-Glo ATP luminescence
# [13] = at 0.000305 µM, OCI-C5x cells, with rucaparib 10 µM, 100% = cells with rucaparib alone
# [14] = at 0.000305 µM, OCI-C5x cells, without rucaparib
# [15] = at 0.000305 µM, OCI-P5x cells, with rucaparib 20 µM, 100% = cells with rucaparib alone
# [16] = at 0.000305 µM, OCI-P5x cells, without rucaparib
# [17] = at 0.00122 µM, OCI-C5x cells, with rucaparib 10 µM, 100% = cells with rucaparib alone
# [18] = at 0.00122 µM, OCI-C5x cells, without rucaparib
# [19] = at 0.00122 µM, OCI-P5x cells, with rucaparib 20 µM, 100% = cells with rucaparib alone
# [20] = at 0.00122 µM, OCI-P5x cells, without rucaparib
# [21] = at 0.00488 µM, OCI-C5x cells, with rucaparib 10 µM, 100% = cells with rucaparib alone
# [22] = at 0.00488 µM, OCI-C5x cells, without rucaparib
# [23] = at 0.00488 µM, OCI-P5x cells, with rucaparib 20 µM, 100% = cells with rucaparib alone
# [24] = at 0.00488 µM, OCI-P5x cells, without rucaparib
# [25] = at 0.0195 µM, OCI-C5x cells, with rucaparib 10 µM, 100% = cells with rucaparib alone
# [26] = at 0.0195 µM, OCI-C5x cells, without rucaparib
# [27] = at 0.0195 µM, OCI-P5x cells, with rucaparib 20 µM, 100% = cells with rucaparib alone
# [28] = at 0.0195 µM, OCI-P5x cells, without rucaparib
# [29] = at 0.0781 µM, OCI-C5x cells, with rucaparib 10 µM, 100% = cells with rucaparib alone
# [30] = at 0.0781 µM, OCI-C5x cells, without rucaparib
# [31] = at 0.0781 µM, OCI-P5x cells, with rucaparib 20 µM, 100% = cells with rucaparib alone
# [32] = at 0.0781 µM, OCI-P5x cells, without rucaparib
# [33] = at 0.313 µM, OCI-C5x cells, with rucaparib 10 µM, 100% = cells with rucaparib alone
# [34] = at 0.313 µM, OCI-C5x cells, without rucaparib
# [35] = at 0.313 µM, OCI-P5x cells, with rucaparib 20 µM, 100% = cells with rucaparib alone
# [36] = at 0.313 µM, OCI-P5x cells, without rucaparib
# [37] = at 1.25 µM, OCI-C5x cells, with rucaparib 10 µM, 100% = cells with rucaparib alone
# [38] = at 1.25 µM, OCI-C5x cells, without rucaparib
# [39] = at 1.25 µM, OCI-P5x cells, with rucaparib 20 µM, 100% = cells with rucaparib alone
# [40] = at 1.25 µM, OCI-P5x cells, without rucaparib
# [41] = at 5 µM, OCI-C5x cells, with rucaparib 10 µM, 100% = cells with rucaparib alone
# [42] = at 5 µM, OCI-C5x cells, without rucaparib
# [43] = at 5 µM, OCI-P5x cells, with rucaparib 20 µM, 100% = cells with rucaparib alone
# [44] = at 5 µM, OCI-P5x cells, without rucaparib
compound,measurement,setting,value
NC1(c2ccc(-c3nc4ccn5c(=O)[nH]nc5c4cc3-c3ccccc3)cc2)CCC1,AC50,[1],16.6 µM (active)
same,AC50,[2],23.5 µM (active)
same,AC50,[3],14.8 µM (active)
same,AC50,[4],6.61 µM (active)
same,AC50,[5],1.86 µM (active)
same,AC50,[6],6.61 µM (active)
same,IC50,[7],18.6 µM (active)
same,fold change,"[8]; stronger effect = lower value, cell number ratio, induced over uninduced",0.999 (inactive)
same,fold change,[8]; measured here: relative caspase fold change +Dox/-Dox,1.72
same,cell count,"[8]; measured here: total cells with miR-34 induction, stronger effect = lower value",4130
same,cell count,[8]; measured here: total cells without miR-34 induction,4140
same,SSMD,[9],3.02
same,cell count,[9],6650
same,plate-normalised HSF1 focus index,[9],1.19 (inactive)
same,z-score,"[10]; MELAS cybrid survival, CellTiter-Glo 48 h, stronger effect = higher value",-0.154 (inactive)
same,z-score,"[10]; Rieske KO mouse fibroblast survival, CellTiter-Glo 72 h",-0.0056
same,viability,[11]; [13],119% (inactive)
same,viability,[11]; [14],118% (inactive)
same,viability,[11]; [15],117% (inactive)
same,viability,[11]; [16],108% (inactive)
same,viability,[11]; [17],119% (inactive)
same,viability,[11]; [18],126% (inactive)
same,viability,[11]; [19],102% (inactive)
same,viability,[11]; [20],112% (inactive)
same,viability,[11]; [21],111% (inactive)
same,viability,[11]; [22],129% (inactive)
same,viability,[11]; [23],103% (inactive)
same,viability,[11]; [24],106% (inactive)
same,viability,[11]; [25],110% (inactive)
same,viability,[11]; [26],119% (inactive)
same,viability,[11]; [27],100% (inactive)
same,viability,[11]; [28],104% (inactive)
same,viability,[11]; [29],119% (inactive)
same,viability,[11]; [30],133% (inactive)
same,viability,[11]; [31],98.1% (active)
same,viability,[11]; [32],98.2% (active)
same,viability,[11]; [33],131% (inactive)
same,viability,[11]; [34],141% (inactive)
same,viability,[11]; [35],90.4% (active)
same,viability,[11]; [36],110% (inactive)
same,viability,[11]; [37],107% (inactive)
same,viability,[11]; [38],150% (inactive)
same,viability,[11]; [39],88.6% (active)
same,viability,[11]; [40],103% (inactive)
same,viability,[11]; [41],134% (inactive)
same,viability,[11]; [42],144% (inactive)
same,viability,[11]; [43],104% (inactive)
same,viability,[11]; [44],106% (inactive)
CC[C@@H]1C(=O)N(C)c2cnc(Nc3ccc(C(=O)NC4CCC(N5CCN(CC6CC6)CC5)CC4)cc3OC)nc2N1C(C)C (stereo partly specified),AC50,[1],0.0742 µM (active)
same,AC50,[2],6.62 µM (active)
same,AC50,[3],2.35 µM (active)
same,AC50,[4],5.9 µM (active)
same,AC50,[5],0.0525 µM (active)
same,AC50,[12],20.9 µM (active)
same,AC50,[6],4.17 µM (active)
same,IC50,[7],6.61 µM (active)
same,SSMD,[9],4.31
same,cell count,[9],7310
same,plate-normalised HSF1 focus index,[9],1.16 (inactive)
same,viability,[11]; [13],101% (inactive)
same,viability,[11]; [14],104% (inactive)
same,viability,[11]; [15],97.4% (active)
same,viability,[11]; [16],102% (inactive)
same,viability,[11]; [17],107% (inactive)
same,viability,[11]; [18],102% (inactive)
same,viability,[11]; [19],100% (inactive)
same,viability,[11]; [20],95.9% (active)
same,viability,[11]; [21],89.2% (active)
same,viability,[11]; [22],87.7% (active)
same,viability,[11]; [23],84.5% (active)
same,viability,[11]; [24],26.8% (active)
same,viability,[11]; [25],51.8% (active)
same,viability,[11]; [26],43.7% (active)
same,viability,[11]; [27],64.2% (active)
same,viability,[11]; [28],18.3% (active)
same,viability,[11]; [29],49.3% (active)
same,viability,[11]; [30],32.9% (active)
same,viability,[11]; [31],67.2% (active)
same,viability,[11]; [32],20.5% (active)
same,viability,[11]; [33],41.4% (active)
same,viability,[11]; [34],36.3% (active)
same,viability,[11]; [35],70.1% (active)
same,viability,[11]; [36],17.3% (active)
same,viability,[11]; [37],26.6% (active)
same,viability,[11]; [38],25.2% (active)
same,viability,[11]; [39],9.33% (active)
same,viability,[11]; [40],13.8% (active)
same,viability,[11]; [41],4.03% (active)
same,viability,[11]; [42],21.5% (active)
same,viability,[11]; [43],1.64% (active)
same,viability,[11]; [44],12.5% (active)
